In PubChem BioAssay (NCI):
This is part of a sample that, as a whole, favours compounds with a hit. Of some 79,000 tested, about 15% had one in any assay. No stated cut-off is given here; in the data, active means growth inhibition above about 70%; inactive means the rest.

Assays:
[1] = NCI Yeast Anticancer Drug Screen. Data for the rad50 strain (AID 155);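 further: 0% = growth of vehicle-only cultures of the same strain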; conditions: S. cerevisiae rad50 strain growth inhibition; at 50.0 µM; hits give high values
Procedure, shortened: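 Growth of the mutant yeast was measured after compound exposure and referenced to vehicle-treated cultures.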

[2] = NCI Yeast Anticancer Drug Screen. Data for the mec2-1 strain (AID 157); conditions: S. cerevisiae mec2-1 strain, at 50.0 µM, hits give high values
Procedure, shortened: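 Readout is yeast growth inhibition, normalised to vehicle-treated controls, in the mec2-1 strain exposed to compound.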

[3] = NCI Yeast Anticancer Drug Screen. Data for the sgs1 mgt1 strain (AID 161);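 further: 0% = growth of cultures given vehicle only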; conditions: S. cerevisiae sgs1 mgt1 strain, at 50.0 µM, hits give high values
Procedure, shortened: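 Percent growth inhibition was derived by comparing compound-exposed mutant yeast with vehicle-exposed cultures. The strain carries alterations in DNA damage repair.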

[4] = NCI Yeast Anticancer Drug Screen. Data for the cln2 rad14 strain (AID 165);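 further: 0% = growth equal to vehicle treated cultures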; conditions: S. cerevisiae cln2 rad14 strain, at 50.0 µM, hits give high values
Procedure, shortened: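 Relative to vehicle controls, growth inhibition of compound-treated cln2 rad14 yeast was recorded.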

[5] = NCI Yeast Anticancer Drug Screen. Data for the bub3 strain (AID 167); conditions: S. cerevisiae bub3 mutant strain, at 50.0 µM, hits give high values
Procedure, shortened: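 Whole-cell yeast assay. The mutant strain was incubated with compounds, and growth inhibition was determined by comparison with vehicle-treated cells.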

[6] = NCI Yeast Anticancer Drug Screen. Data for the mlh1 rad18 strain (AID 175); conditions: S. cerevisiae mlh1 rad18 strain growth inhibition; at 50.0 µM; hits give high values
Procedure, shortened: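 Test agents were incubated with a yeast strain of defined genotype (DNA damage repair defect). Inhibition of growth was derived by comparison with vehicle-exposed cultures.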

Measured: growth inhibition

Cn1c[n+](-c2ccccc2)c([S-])n1
inactive: [1] -0.05% | [2] 5.05% | [3] 5.15% | [4] -22.5% | [5] -24.9% | [6] -7.4%

CC1C(O)=C(O)c2ccccc2N1O (stereo not drawn)
inactive: [1] -9.15% | [2] -11.1% | [3] -8.6% | [4] 12.5% | [5] -6.25% | [6] -10.7%

O=C1OCCN1N1C(=O)CC2(CCN(Cc3ccccc3)CC2)C1=O
inactive: [1] -10.8% | [2] 3% | [3] -0.95% | [4] 1.15% | [5] 0.25% | [6] -17.8%

COc1ccccc1-c1coc2c(ccc3oc(C(C)C)cc32)c1=O
inactive: [1] -19.2% | [2] 20% | [3] 3.25% | [4] -52% | [5] -0.5% | [6] 22.6%

CC(=O)N(c1ccccn1)c1ccccn1
inactive: [1] -15.3% | [2] -10.2% | [3] -19.9% | [4] -54.5% | [5] 0.5% | [6] -31.2%

CSCCC(NC(C)=O)C(=O)O (stereo not drawn)
inactive: [1] 6.1% | [2] 1.5% | [3] -14.4% | [4] -3.55% | [5] -4.85% | [6] -8.3%

COc1ccc(C(=O)c2ccccc2C)cc1OC
inactive: [1] 1.65% | [2] 0.1% | [3] -1.15% | [4] 28.1% | [5] 36.5% | [6] 0.15%

CC(C)CNC(=S)N/N=C/c1ccc(N)cc1
inactive: [1] 31.6% | [2] 13.7% | [3] 3% | [4] 27.8% | [5] 6% | [6] -1.1%

Cc1ccc(C)c(NC(=O)CC/C(=N\NC(=O)c2c(O)ccc3ccccc23)C(C)C(=O)c2ccc(O)cc2)c1 (stereo not drawn)
inactive: [1] 10.2% | [2] 36.5% | [3] -5.55% | [4] 12.6% | [5] 16.1% | [6] 20.8%

O/N=C1\C(=C\c2ccc3c(c2)OCCO3)CCCC1C(NO)c1ccc2c(c1)OCCO2 (stereo not drawn)
inactive: [1] 13.1% | [2] 16.7% | [3] 29.9% | [4] 2.8% | [5] 16.9% | [6] 6.15%

O=C(O)C1(Nc2ccc(Cl)cc2)CCCC1
inactive: [1] 14.3% | [2] -6.75% | [3] -12.6% | [4] -1.45% | [5] 9.65% | [6] 11.6%

CN(CC(=O)NC(=O)c1ccccc1)Cc1ccccc1
inactive: [1] -1.7% | [2] -9.25% | [3] 3.95% | [4] -37% | [5] 3.55% | [6] -7.8%

CCOc1ccc(NCC(=O)N2CC(=O)Nc3ccccc32)cc1
inactive: [1] -19.6% | [2] -21.9% | [3] -40.4% | [4] -5.15% | [5] -42.2% | [6] -35.2%

CC1=C(c2cc(C(=O)Nc3cccc(C(F)(F)F)c3)nc(NC#N)n2)Sc2ccccc2N1
inactive: [1] 17.4% | [2] 1.2% | [3] -3.2% | [4] -2.85% | [5] 2.7% | [6] 11.8%

COc1cc2ccnc(C#N)c2cc1OCc1ccccc1
inactive: [1] -60.1% | [2] -12.3% | [3] -10.7% | [4] -6.15% | [5] -14.2% | [6] -31.3%

CC1CCN(CCOC(=O)c2ccc(OC(C)C)cc2)C1 (stereo not drawn)
inactive: [1] 8.1% | [2] 12.6% | [3] 24.4% | [4] -10.5% | [5] 11.2% | [6] 12.1%

COC(=O)C1=C(C(=O)OC)C(C)(C)N=N1
inactive: [1] 14.2% | [2] 6.65% | [3] 12.7% | [4] -1.65% | [5] 16.1% | [6] 3.45%

CC(=O)OCC(OC(C)=O)C(OC(C)=O)C(OC(C)=O)c1cnn(-c2ccccc2)n1 (stereo not drawn)
inactive: [1] 4.05% | [2] 12.7% | [3] -20% | [4] -22.8% | [5] 5.6% | [6] 6%

CCOc1ccccc1NC(=O)C(=O)c1c(O)c2ccc(O)cc2oc1=O
inactive: [1] 25.7% | [2] 9.55% | [3] 4.8% | [4] 1.8% | [5] -3.25% | [6] -1.75%

COC(=O)c1cc2/c(=N/O)c3ccccc3sc2o1
inactive: [1] -0.45% | [2] -23.1% | [3] -2.1% | [4] 0.75% | [5] -16.4% | [6] -28.8%

CC(C)CC(NC(=O)C(O)C(N)Cc1ccccc1)C(=O)O (stereo not drawn)
inactive: [1] 56.5% | [2] 26.6% | [3] 60.4% | [4] 47.8% | [5] 36% | [6] -21.7%

CC1(CC2(C)SCCCS2)SCCCS1
inactive: [1] -1.1% | [2] -7.55% | [3] 10.7% | [4] -2.35% | [5] -5.8% | [6] 7.8%

O/N=C1\CCc2nonc2\C1=N/Nc1ccccc1
inactive: [1] -2.05% | [2] 2.8% | [3] -2.35% | [4] 1.45% | [5] 7% | [6] -1.9%

C=C1CC[C@H]2C(=O)OC(c3ccoc3)C[C@]2(C)C/C=C\C=C/1C(=O)OC (stereo partly drawn)
inactive: [1] -10.8% | [2] -11.7% | [3] -19.8% | [4] -6% | [5] -27.2% | [6] -22.6%

CCOC(=O)c1cc(CC)[nH]c(=O)c1C#N
inactive: [1] -19.1% | [2] 8.05% | [3] -11.3% | [4] -32.7% | [5] 5.4% | [6] 2.3%

CCOC(=O)CC(O)(c1ccccc1)c1ccccc1
inactive: [1] -30.9% | [2] -47.4% | [3] 7.35% | [4] 5.1% | [5] -25.2% | [6] -31.5%

Cc1ccc(OCc2cccc(Cl)c2)cc1
inactive: [1] 17.8% | [2] -10.4% | [3] 2.5% | [4] -2.9% | [5] -42.1% | [6] -11.3%

Cc1ccncc1C#N
inactive: [1] 5% | [2] -2.25% | [3] -0.9% | [4] 6.55% | [5] 0.3% | [6] 3.95%

CC(=O)OC1C(=O)OCC23CCC(C)=CC2OC2CC(OC(=O)/C=C/C=C/C(=O)OCCC1C)C3(C)C21CO1 (stereo not drawn)
inactive: [1] -35.5% | [2] -4.45% | [3] -31.3% | [4] -4.4% | [5] -22.6% | [6] -19.6%

CN1CC(O)CN(C)C1=S
inactive: [1] -9.05% | [2] -8.2% | [3] 1.6% | [4] -34.6% | [5] -7.9% | [6] -5%

Nc1nc(N)nc(CC(=O)O)n1
inactive: [1] -16.5% | [2] -22.7% | [3] -57% | [4] -60.2% | [5] -14.7% | [6] -36.7%

Cc1ccc(-c2cc(=O)c3cccc(CC(=O)O)c3o2)cc1
inactive: [1] 47.4% | [2] -38.9% | [3] -20.5% | [4] -3.45% | [5] -25.8% | [6] -1.2%

CCOC(=O)N/C=C/C(C)=O
inactive: [1] -31.1% | [2] -14.2% | [3] -1.5% | [4] -29.4% | [5] -6.35% | [6] -14.5%

Fc1ccc(Cl)c2cccnc12
inactive: [1] 2.75% | [2] 9.85% | [3] -6% | [4] -33.7% | [5] 3.95% | [6] 8.1%

c1ccc(-c2nc(-c3nn[nH]n3)c3ccccc3n2)cc1
inactive: [1] -1.2% | [2] 13.7% | [3] 2.85% | [4] -19.6% | [5] 14.5% | [6] 20.8%

C/C(=N\NS(=O)(=O)c1ccc(C)cc1)c1c(C)noc1C
inactive: [1] -13.4% | [2] 7.55% | [3] 13.3% | [4] 3.85% | [5] 6.3% | [6] 13.3%

Cc1ccc(N=Nc2ccc(C)cc2NC(=O)c2ccc(Cl)cc2Cl)cc1
inactive: [1] 9.2% | [2] -9.7% | [3] 9.1% | [4] 4.55% | [5] -1.55% | [6] 18.2%

COC(=O)c1[nH]c(=O)[nH]c(=S)c1N
inactive: [1] 7.75% | [2] 21% | [3] -10.6% | [4] -20.6% | [5] -17.8% | [6] -15.8%
